Source: PubChem
CYP2C9 activ: increases human cytochrome P450 2C9 activity | recombinant CYP2C9, luciferin-H conversion, luminescence; stronger effect = higher value; factor 1 = untreated enzyme, 0 = blocked | activation factor at 5 µM | hit rate 1.4% among 96,000;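 active = activation factor of 2 or more for CYP2C9 at a 5 µM dose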;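 note: 0 = sulfaphenazole-blocked wells and 1 = vehicle-only wells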
CYP2C19 inhib: human CYP2C19 inhibition; inhibition, % at 5 µM; CYP2C19 Supersomes, luciferin-H EGE luminescence, 30 min; hit rate 21% among 96,000;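 active = CYP2C19 inhibition above a set limit at 5 µM in the primary screen, cut at about 50% in these data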;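 note: plate controls were negative control wells for no effect and 2.5 mM tranylcypromine positive control for full effect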
Target sequence (P33261 whole entry, looked up): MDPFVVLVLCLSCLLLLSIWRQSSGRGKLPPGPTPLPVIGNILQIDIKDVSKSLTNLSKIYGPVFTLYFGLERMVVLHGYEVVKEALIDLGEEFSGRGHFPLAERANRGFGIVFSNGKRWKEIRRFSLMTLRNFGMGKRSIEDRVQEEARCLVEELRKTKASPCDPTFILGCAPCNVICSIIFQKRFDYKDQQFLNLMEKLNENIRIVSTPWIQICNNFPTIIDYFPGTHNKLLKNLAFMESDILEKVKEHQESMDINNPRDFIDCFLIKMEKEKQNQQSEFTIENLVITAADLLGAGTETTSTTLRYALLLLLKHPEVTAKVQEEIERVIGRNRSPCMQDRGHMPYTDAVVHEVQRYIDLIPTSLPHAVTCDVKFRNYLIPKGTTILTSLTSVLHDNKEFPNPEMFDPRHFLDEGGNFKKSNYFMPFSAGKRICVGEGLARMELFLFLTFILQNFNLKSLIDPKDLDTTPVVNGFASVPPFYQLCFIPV
CYP2C9 inh: inhibitors of human CYP2C9. hit rate 20% among 96,000. CYP2C9 Supersomes, luciferin-H conversion, luminescence. inhibition, % at 5 µM. P11712;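 active = blocking of liver enzyme CYP2C9 beyond about 50% at 5 µM, limit read from the data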
CYP2C19 act: cytochrome P450 2C19 (human) activation; P33261; recombinant CYP2C19, luciferin-H EGE luminescence; stronger effect = higher value; 0 = fully inhibited enzyme, 1 = untreated enzyme; activation factor at 5 µM; 96,000 tested, under 10 active; AID 1025;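 active = activation factor of at least 2 at 5 µM in the primary screen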;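 note: 0 = wells with 2.5 mM tranylcypromine and 1 = vehicle-only wells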
Cav32 inh: inhibitors of human Cav3.2 T-type calcium channel; B-score at 10 µM; hit rate 4% among 100,000; O95180; Cav3.2-expressing cells, Fluo-4 calcium fluorescence FDSS; stronger effect = lower value;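 active = single-dose well whose peak fluorescence ratio is a statistical outlier from its plate by either plate-standardised score or position-corrected B-score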
* = called active by the depositor; · = no result shown. Sampled rows, rich in hits. Any-hit rate of the full collection: about 27%.

SMILES	CYP2C9 activ	CYP2C19 inhib	CYP2C9 inh	CYP2C19 act	Cav32 inh
Cn1c(=O)c(C(=O)CCl)c(N)n(CC2CC2)c1=O	·	·	·	·	0.4
O=C(NCCc1ccncc1)Nc1cccc(Cl)c1	0	98*	98*	0	0.3
COc1ccc(C)cc1NC(=O)COC(=O)C1CC1	1.3	-14	-31	1.1	0.1
O=C1NC(Nc2ccccn2)(C(F)(F)F)C(=O)N1c1ccc(F)cc1 (configuration not stated)	1.1	9	-7	0.9	-1.2
COc1ccc(-c2cc3nc(C)c(CCC(=O)NCc4ccco4)c(C)n3n2)c(OC)c1	·	·	·	·	1.1
Cc1ccc2cc3cc(C(=O)NCCCN4CCc5ccccc5C4)oc3nc2c1	0.9	64*	13	0.4	0.065
CCOC(=O)NC(Nc1nc2ccccc2s1)(C(=O)OCC)C(F)(F)F (configuration not stated)	0.2	93*	83*	0.1	-1.4
COc1cccc(-c2nn(C)c3sc(C(=O)NCc4ccccn4)cc23)c1	0.5	13	50	0.9	1.4
CCN(CC)C(=O)C(Sc1ccccc1)c1ccccc1 (configuration not stated)	0.9	90*	12	0.1	-1.8
COc1ccccc1-c1cc(C(=O)N/N=C/c2cccs2)c2ccccc2n1	0	80*	96*	0.2	·
CCOC(=O)C[C@H]1c2ccccc2S(=O)(=O)N1c1ccccc1	·	·	·	·	-2.1
C=CCNC(=O)c1onc(CSc2ccc(F)c(F)c2)c1C(=O)NCC=C	·	·	·	·	-1.8
COC(C(=O)Nc1cccc(F)c1)c1ccccc1 (configuration not stated)	0.8	50*	23	0.5	-0.15
COc1ccc(-n2c(=O)c3ccccc3n(CC(=O)NC3CCCC3)c2=O)cc1	0.8	8	16	0.9	·
O=C(Cc1cccs1)N1CCC(c2nc3c(nnn3Cc3ccccc3Cl)c(=O)[nH]2)CC1	0	79*	100*	0.2	-0.92
Cc1cccc(-n2c(C)nc3sccc3c2=O)c1	1	42	2	0.6	0.16
COc1ccc(S(=O)(=O)N2CCCC(C(=O)NCc3ccncc3)C2)cc1 (configuration not stated)	0	99*	99*	0	·
Cn1nc(C(=O)NCc2cccnc2)c2ccccc2c1=O	0.4	78*	60*	0.2	0.47
COCc1[nH]nc2c1C(c1ccsc1)C(C#N)=C(N)O2 (configuration not stated)	1.1	4	-8	1	1.4
CCn1cc(C(=O)Nc2ccc(OC)c(OC)c2)c2cc(OC)c(OC)cc2c1=O	0.9	2	9	1	-0.049
Cc1nn2c(-c3ccc(Cl)cc3)nnc2s1	0.9	56*	6	0.4	-0.22
CCCSC1=C(C#N)C(c2ccccc2C)CC(=O)N1 (configuration not stated)	0.6	57*	39	0.4	0.45
O=C(c1ccc(N2CCCC2=O)cc1)N1CCCCCC1	1	58*	1	0.4	0.17
CCC1(C)C2(C#N)C(N)=NC(OC)(OC)C12C#N (configuration not stated)	1.2	-27	-18	1.3	·
COc1ccc(-c2ncc3ccccn23)cc1	0.5	62*	49	0.4	0.21
SMILES	CYP2C9 activ	CYP2C19 inhib	CYP2C9 inh	CYP2C19 act	Cav32 inh
COc1ccc(OC)c2[nH]c(=O)c(CCNC(=O)CC(C)C)cc12	2.5*	32	-154	0.7	-0.04
COc1ccc(COc2cc(-c3cccc(OC)c3)nc3ccc(NC(=O)C(C)C)cc23)cc1	·	·	·	·	-0.31
COc1cc2c(cc1NC(=O)C(C)N1CCN(S(=O)(=O)c3ccc(C)c(C)c3)CC1)oc1ccccc12 (configuration not stated)	0.8	-12	16	1.1	-2.8
O=S(=O)(NC1CC2CCC1C2)c1ccc(Br)s1 (configuration not stated)	0.2	64*	84*	0.4	-4.9*
COc1ccc(S(=O)(=O)Nc2cc(C(=O)NCCC(C)C)ccc2N2CCOCC2)cc1	0.4	46	61*	0.5	0.79
Cc1cc(Cl)ccc1OCC(=O)Nc1nc(-c2cccs2)cs1	0.4	21	56*	0.8	-3.2
Cc1cccc(C)c1NC(=O)CSc1nnc([C@H](C)NC(=O)OC(C)(C)C)o1	0.7	18	27	0.8	0.31
COc1ccc(CNC(=O)CSc2ncnc3nc[nH]c23)cc1	0.8	61*	17	0.4	-0.28
